From the antibiotic and cytotoxicity screens of Wong et al. (2023)
In all, about 39,000 compounds went through this assay and about 1,500 (3.8%) were called active. The entries come from a sample that favours actives as a whole.

test system: HSkMC (human skeletal muscle cells); test: cytotoxicity call (relative viability < 0.9); details: 10 µM

Compound | cytotoxicity call
O=C(C[C@@H]1CC[C@H]2[C@@H](COC[C@H](O)CN2S(=O)(=O)c2ccc(Cl)cc2)O1)NCCN1CCCC1 | inactive
C[C@H](CO)N1C[C@H](C)[C@H](CN(C)C(=O)Nc2cccc3ccccc23)OCCCC[C@H](C)Oc2ccc(NS(C)(=O)=O)cc2C1=O | inactive
C[C@H](CO)N1C[C@H](C)[C@H](CN(C)S(C)(=O)=O)Oc2c(NS(=O)(=O)c3cn(C)cn3)cccc2C1=O | inactive
CN1CCC(Nc2nc(Nc3ccc(Oc4ccccc4)cc3)c3c(O)ncc(Br)c3n2)CC1 | active
C[C@H]1CN([C@@H](C)CO)C(=O)c2c(c3ccccc3n2C)-c2ccccc2CO[C@H]1CN(C)C(=O)Nc1ccccc1C(F)(F)F | inactive
COc1ccc(NC(=O)Nc2ccc3c(c2)CC(=O)N([C@@H](C)CO)C[C@@H](C)[C@@H](CN(C)Cc2ccc(Oc4ccccc4)cc2)O3)cc1 | inactive
C[C@H]1CN([C@@H](C)CO)C(=O)Cc2cc(NC(=O)Nc3ccc(F)cc3)ccc2O[C@H]1CN(C)Cc1ccc(-c2ccccc2)cc1 | active
C[C@H](CO)N1C[C@H](C)[C@H](CN(C)Cc2ccccc2C(F)(F)F)OCc2ccccc2-c2ccccc2C1=O | active
CCS(=O)(=O)NCC[C@@H]1CC[C@@H](NC(=O)C2CCOCC2)[C@H](CO)O1 | inactive
Cc1ccc(S(=O)(=O)Nc2ccc3c(c2)C(=O)N([C@H](C)CO)C[C@@H](C)[C@H](CN(C)S(=O)(=O)c2ccc(Cl)cc2)OCCCC[C@@H](C)O3)cc1 | inactive
O=C(N[C@H](c1ccc2ccccc2n1)c1cccs1)C1CCN(Cc2cccc(C(F)(F)F)c2)CC1 | inactive
CN(C)S(=O)(=O)c1ccc(CN)cc1 | inactive
C[C@H](CO)N1C[C@H](C)[C@H](CN(C)C(=O)Nc2ccc(C(F)(F)F)cc2)Oc2c(NS(=O)(=O)c3ccc(Cl)cc3)cccc2C1=O | active
C[C@@H]1CN([C@@H](C)CO)C(=O)c2cc(NS(=O)(=O)c3ccc(F)cc3)ccc2O[C@@H](C)CCCCO[C@@H]1CN(C)C(=O)Nc1cccc2ccccc12 | inactive
C[C@H]1CN([C@@H](C)CO)C(=O)c2c(c3ccccc3n2C)-c2ccccc2CO[C@H]1CN(C)Cc1ccc(C(F)(F)F)cc1 | inactive
Cc1noc(C)c1S(=O)(=O)Nc1ccc2c(c1)C(=O)N([C@H](C)CO)C[C@H](C)[C@H](CN(C)C(=O)Nc1cccc3ccccc13)OCCCC[C@@H](C)O2 | inactive
C[C@@H]1CCCCO[C@@H](CN(C)Cc2ccc(Cl)c(Cl)c2)[C@@H](C)CN([C@H](C)CO)C(=O)c2cc(NC(=O)Nc3ccccc3)ccc2O1 | inactive
C[C@@H]1CN([C@@H](C)CO)C(=O)c2cccc(NC(=O)Nc3cccc4ccccc34)c2O[C@@H]1CN(C)Cc1ccc(Cl)c(Cl)c1 | inactive
C[C@@H]1CN([C@H](C)CO)C(=O)Cc2cc(NS(=O)(=O)c3ccc(F)cc3)ccc2O[C@@H]1CN(C)Cc1ccc(Cl)c(Cl)c1 | active
C[C@@H]1CN([C@@H](C)CO)C(=O)c2cc(NC(=O)CCCCCC(=O)Nc3ccccc3N)ccc2O[C@H]1CN(C)C(=O)Nc1ccc(F)cc1 | inactive
C[C@@H]1CN([C@H](C)CO)C(=O)c2cc(NC(=O)Nc3ccc(F)cc3)ccc2O[C@H]1CN(C)Cc1ccc(Oc2ccccc2)cc1 | inactive

Compound | cytotoxicity call
CCN(CC)S(=O)(=O)c1nnc[nH]1 | inactive
C[C@@H]1CCCCO[C@@H](CN(C)C(=O)Nc2ccc(F)cc2)[C@@H](C)CN([C@@H](C)CO)C(=O)c2cc(NC(=O)Nc3ccc(F)cc3)ccc2O1 | inactive
C[C@H]1CN([C@@H](C)CO)C(=O)c2cc(NC(=O)Nc3ccc(F)cc3)ccc2O[C@H]1CN(C)Cc1ccc(Oc2ccccc2)cc1 | inactive
Nc1ccn([C@H]2O[C@@H](CO)[C@@H](O)[C@@H]2O)c(=O)n1 | inactive
C=CCC[C@H](Cc1ccc(F)cc1)C(=O)O[C@H](CNC(=O)[C@@H](CC=C)CC(=O)N(CCO)Cc1ccccc1)c1ccccc1 | inactive
CCCNC(=O)N(C)C[C@@H]1Oc2cc(C#Cc3cccc(F)c3)ccc2S(=O)(=O)N([C@@H](C)CO)C[C@@H]1C | inactive
COc1ccc2c3c(n(c2c1)C)[C@H](CO)N(C[C@]13CCN(CC1)C(=O)CN(C)C)S(=O)(=O)C | inactive
COc1ccc(S(=O)(=O)N(C)C[C@H]2Oc3ncc(C#CC4(O)CCCC4)cc3C(=O)N([C@@H](C)CO)C[C@@H]2C)cc1 | inactive
CN(C)CC(=O)N1[C@@H]2Cn3c(ccc(C4=CCCC4)c3=O)[C@H]1[C@@H](C(=O)NCC1CC1)[C@@H]2CO | inactive
CC(C)(Sc1cc(C(C)(C)C)c(O)c(C(C)(C)C)c1)Sc1cc(C(C)(C)C)c(OCC(=O)O)c(C(C)(C)C)c1 | active
COc1cccc(CNC(=O)c2cc3c(c(-c4cccc(-c5ccc(C#N)cc5)c4)n2)[C@@H](CCO)N([S@](=O)C(C)(C)C)C3)c1 | active
Cc1noc(C)c1S(=O)(=O)N(C)C[C@H]1Oc2ccc(NC(=O)Cc3ccccc3)cc2CC(=O)N([C@@H](C)CO)C[C@H]1C | inactive
COc1cc(C)c(C(=O)Oc2cc(C)c(C(=O)O)c(O)c2)c(O)c1 | inactive
C[C@@H]1CN([C@H](C)CO)C(=O)c2cccc(NC(=O)CCCCCC(=O)Nc3ccccc3N)c2O[C@H]1CN(C)Cc1ccccc1 | inactive
C[C@@H]1O[C@@H](O[C@H]2[C@H](Oc3cc(O)c4c(c3)O[C@H](c3ccc(O)cc3)CC4=O)O[C@H](CO)[C@@H](O)[C@@H]2O)[C@H](O)[C@H](O)[C@H]1O | inactive
Clc1ccc(COC(Cn2ccnc2)c2ccc(Cl)cc2Cl)cc1.O=[N+]([O-])O (centres undefined) | inactive
C[C@H](CO)N1C[C@H](C)[C@H](CN(C)C(=O)Nc2ccc(C(F)(F)F)cc2)Oc2ccc(NC(=O)Nc3ccc(C(F)(F)F)cc3)cc2CC1=O | active
Cc1ccc(S(=O)(=O)N(C)C[C@@H]2Oc3c(NS(C)(=O)=O)cccc3C(=O)N([C@H](C)CO)C[C@H]2C)cc1 | inactive
O=C(Nc1ccc(-c2nc3ccc(NC(=O)c4ccc(Cl)cc4)cc3[nH]2)cc1)c1ccc(Cl)cc1 | active
C[C@@H]1CN([C@@H](C)CO)C(=O)c2cc(NC(=O)c3ccccc3)ccc2O[C@@H](C)CCCCO[C@@H]1CN(C)S(=O)(=O)c1ccc(F)cc1 | inactive
CC(C)NC(=O)Nc1ccc2c(c1)C(=O)N([C@@H](C)CO)C[C@@H](C)[C@H](CN(C)S(=O)(=O)c1cn(C)cn1)O2 | inactive

Compound | cytotoxicity call
COc1ccc(S(=O)(=O)Nc2cccc3c2O[C@@H](CN(C)CC2CC2)[C@@H](C)CN([C@H](C)CO)C3=O)cc1 | inactive
C=CCOC(=O)[C@H]1[C@@H]2C(=O)O[C@@H](c3ccccc3)[C@@H](c3ccccc3)N2[C@@H](c2ccc(OCCOC(=O)[C@@H]3C[C@@H]4C(=O)N[C@@H](CCCC[N+](C)(C)C)C(=O)N4[C@@H]3c3cccc(OCCO)c3)cc2)[C@]12C(=O)Nc1ccc(I)cc12 | inactive
COCC(=O)Nc1ccc2c(c1)OC[C@@H](C)N(C(=O)c1ccccc1F)C[C@@H](C)[C@@H](OC)CN(C)C2=O | inactive
O=C1O[C@@H](c2ccccc2)[C@@H](c2ccccc2)N2[C@@H](c3ccc(O)cc3)[C@]3(C(=O)Nc4ccccc43)[C@@H](C(=O)N3CCCCCCC3)[C@H]12 | inactive
C[C@@H]1CN([C@H](C)CO)C(=O)Cc2cc(NC(=O)Nc3ccc(F)cc3)ccc2O[C@@H]1CN(C)Cc1ccc(Cl)c(Cl)c1 | active
Cc1c2oc3c(C)ccc(C(=O)OC(C)C4NC(=O)C(C(C)C)N(C)C(=O)CN(C)C(=O)C5CCCN5C(=O)C(C(C)C)NC4=O)c3nc-2c(C(=O)OC(C)C2NC(=O)C(C(C)C)N(C)C(=O)CN(C)C(=O)C3CCCN3C(=O)C(C(C)C)NC2=O)c(N)c1=O (centres undefined) | inactive
C[C@H](CO)N1C[C@H](C)[C@@H](CN(C)Cc2ccc(C(=O)O)cc2)OCCCC[C@H](C)Oc2ccc(NC(=O)CCC(F)(F)F)cc2C1=O | inactive
C[C@H](CO)N1C[C@H](C)[C@H](CN(C)Cc2ccccc2)OCCCC[C@H](C)Oc2ccc(NC(=O)CCC(F)(F)F)cc2C1=O | inactive
C[C@H](CO)N1C[C@H](C)[C@H](CN(C)C(=O)Nc2ccc(C(F)(F)F)cc2)OCCCC[C@H](C)Oc2ccc(NS(=O)(=O)c3cn(C)cn3)cc2C1=O | inactive
COc1ccc(S(=O)(=O)N(C)C[C@H]2Oc3ccc(NC(=O)Cn4cnnn4)cc3CC(=O)N([C@H](C)CO)C[C@@H]2C)cc1 | inactive
C[C@@H]1CN([C@@H](C)CO)C(=O)c2cc(NC(=O)Nc3ccc(F)cc3)ccc2O[C@@H](C)CCCCO[C@@H]1CN(C)C(=O)C1CCCCC1 | inactive
COc1ccc(NC(=O)Nc2ccc3c(c2)C(=O)N([C@H](C)CO)C[C@H](C)[C@@H](CN(C)Cc2ccc(Cl)c(Cl)c2)OCCCC[C@@H](C)O3)cc1 | inactive
CC(C)NC(=O)Nc1ccc2c(c1)C(=O)N([C@@H](C)CO)C[C@H](C)[C@@H](CN(C)S(=O)(=O)c1ccccc1)O2 | inactive
C=CCON1C(=O)[C@@H]2[C@@H](C1=O)[C@@H]1C=C[C@@H]2O1 | inactive
CNC(=O)N1CCC(C(N)=O)CC1 | inactive
C[C@@H]1CN([C@@H](C)CO)C(=O)c2cc(NS(=O)(=O)c3cn(C)cn3)ccc2O[C@H]1CN(C)C(=O)Nc1ccc2c(c1)OCO2 | inactive
C[C@H]1CN([C@@H](C)CO)C(=O)c2ccccc2-c2ccccc2CO[C@H]1CN(C)Cc1ccc(Oc2ccccc2)cc1 | inactive
COCC(=O)Nc1ccc2c(c1)OC[C@@H](C)N(C(=O)Cc1ccccn1)C[C@@H](C)[C@@H](OC)CN(C)C2=O | inactive
COc1ccc(NC(=O)Nc2ccc3c(c2)C(=O)N([C@@H](C)CO)C[C@H](C)[C@@H](CN(C)Cc2ccc(C(F)(F)F)cc2)OCCCC[C@@H](C)O3)cc1 | inactive
